aSyn UTR act – Activators working through SNCA 5'UTR binding (MLPCN); hit rate 7.1% among 300,000; alpha-synuclein 5'UTR reporter, activators screen; activity score, % (tested at 7.5 µM), hits read low; in the data active = activity score below about -60%
Hits are given with their value; - = inactive. A selection follows.

SMILES | aSyn UTR act
COc1ccccc1/C=C/C(=O)NC(=S)NC(C)C | -93
Nc1c(C(=O)c2ccco2)oc2ccccc12 | -113
CC1CCN(C(=O)c2cc3c(=O)n4ccccc4nc3s2)CC1 | -78
CCOc1ccccc1OCC(=O)N/N=C(\C)Cc1ccc(OC)cc1 | -
CC(C)(C)NC(=O)COc1ccc(-c2ccccc2)cc1 | -110
Cc1cc(/C=C2/SC(=O)N(CC(=O)N3CCOCC3)C2=O)c(C)n1-c1ccccc1F | -143.2
O=C(Nc1cccnc1)Nc1ccc(Br)cc1Cl | -68
Nc1nnc(SCc2cn3cc(Cl)ccc3n2)s1 | -96.6
Nc1nc(NC(=O)c2cccs2)nn1-c1ccccc1 | -115.3
O=C(O)CN1C(=O)/C(=C\c2cccc(OCc3ccc(Cl)cc3Cl)c2)SC1=S | -105.5
COC(=O)c1sccc1NC(=O)COc1ccccc1Cl | -132
Cc1ccc(O)c(C2=Nc3ccccc3C2(C)C)c1 | -157
O=C(O)C(=O)/C(=C\c1ccc([N+](=O)[O-])cc1)c1ccc2ccccc2n1 | -88
CCOC(=O)c1csc(-c2ccc([N+](=O)[O-])cc2)n1 | -67
CC(C)n1cc(NC(=O)c2cc(-c3ccccc3)on2)cn1 | -218
Cc1ccn2c(=O)nc(SCC(=O)c3ccccc3)nc2c1 | -76
O=C(Nc1ccc(NC(=O)C2CCCCC2)nc1)c1cccs1 | -123.6
CCC(=O)c1ccc(OCc2ccc(C(=O)OC)cc2)c(OC)c1 | -75
O=[N+]([O-])c1cccnc1Oc1ccc(OCc2ccccc2)cc1 | -79
CC(C)(C)c1ccc(C(=O)Nc2ccc(Cl)cc2)cc1 | -110
O=C(Nc1ccc(SC(F)F)cc1)c1ccc2nccnc2c1 | -218
CC(C)c1nnc(NC(=O)c2nc(S(=O)(=O)Cc3ccccc3F)ncc2Cl)s1 | -72
c1ccc(-c2noc(C34CC5CC(CC(C5)C3)C4)n2)nc1 | -209
O=C(CSc1cn(Cc2ccccc2)c2ccccc12)N1CCOCC1 | -129
Cc1ccc(CNC(=O)Nc2ccc(C)cc2)cc1 | -75
SMILES | aSyn UTR act
Cc1nnsc1SCCNC(=O)Nc1ccc(Cl)cc1 | -98
Cc1ccc(NC(=O)/C=C/c2ccco2)nc1 | -63
COC(=O)C(Cc1ccc(OC(=O)c2ccccc2Cl)cc1)N1Cc2ccccc2C1=O (stereo not drawn) | -88
CC1SCC(NC(=O)c2ccccc2Cl)CS1 (stereo not drawn) | -102
Nc1cc(N)nc(SCC(=O)Nc2ccc(Br)cc2Cl)n1 | -79
CCOc1ccc(C(=O)Nc2c(C(N)=O)oc3ccccc23)cc1 | -115.5
CN(C)c1ccc(C(=O)/C=C/c2ccc(Br)cc2)cc1 | -79
O=[N+]([O-])c1ccc(-c2cnc3ccccc3n2)cc1 | -124
O=C(Nc1ccc2c(c1)OCCO2)c1ccco1 | -68
O=C(Nc1nc(-c2cc(F)ccc2F)cs1)C1=COCCO1 | -62.6
COc1cccc(/C(C)=N/N=C(\C)c2cccc(OC)c2)c1 | -275.4
O=c1c2[nH]c3cccc(Cl)c3c2ncn1CC1CCCO1 (stereo not drawn) | -80
COc1ccc(-c2cc(-c3ccc(Cl)cc3)n[nH]2)c(O)c1 | -201.8
O=c1c2sc(-c3ccccc3)cc2nc2n1CCC2 | -
O=C(Nc1ccc2c(c1)OCCO2)NC12CC3CC(CC(C3)C1)C2 | -195
CC(C)OC(=O)c1cccc(NC(=O)c2ccccc2)c1 | -132
COc1cc(OC)cc(C(=O)Nc2ccc(Nc3ccccc3)cc2)c1 | -165
O=C(NC1CCCCCC1)C(=S)NC1CCCCC1 | -98
OC(c1cc(-c2ccc(C(F)(F)F)cc2)nc(C(F)(F)F)c1)C1CCCCN1 (stereo not drawn) | -
N#C/C(=C/c1ccc(N2CCCCC2)o1)c1cccc(F)c1 | -334
Cc1c(C(=O)NCC2CCCO2)oc2ccc(Br)cc12 (stereo not drawn) | -82
Cn1c(C(=O)N/N=C/c2ccccc2)cc2ccccc21 | -108
Cc1ccc(OC(=O)c2ccc(S(=O)(=O)N(C)C)cc2)c(-n2nc3ccccc3n2)c1 | -195
CC(Oc1ccc(Br)cc1Cl)C(=O)Nc1ccncc1 (stereo not drawn) | -84
Cc1cccc(C(=O)n2c(=S)nc3ccccn32)c1 | -102
SMILES | aSyn UTR act
CCOc1ccc(OCCN2C(=O)c3ccccc3C2=O)cc1 | -94
C/C(=N\NC(=O)c1cc(Cl)ccc1O)c1ccc(Br)s1 | -76.0
O=C(c1ccccc1)c1ccc(-c2ccc(O)cc2)cc1 | -251
c1ccc(CN2CCC(Nc3nc(-c4ccccc4)nc4ccccc34)CC2)cc1 | -
ClC(=C\c1ccccc1)/C=N/N1CCN(c2ccccn2)CC1 | -222.4
Oc1c(C(c2ccccc2Cl)N2CCCC2)ccc2cccnc12 (stereo not drawn) | -
COc1ccc(/C=N\n2nnc3ccccc32)cc1 | -
Cc1ccc(-c2cc(C(=O)N/N=C/c3c(C)nn(C)c3C)c3ccccc3n2)cc1C | -73.0
C/C(=N\NC(=O)Nc1ccccc1)c1ccccc1 | -80
N#Cc1nc(COc2cccc(Cl)c2)oc1NCc1ccco1 | -105
Cc1oc2c(c1C(=O)c1ccccc1)C(=O)C(=O)c1ccccc1-2 | -
O=C(Nc1ccc(-c2cn3ccsc3n2)cc1)C1CC1 | -159.2
C/C(=N\Nc1nc(-c2ccccn2)nc2ccccc12)c1ccc(F)cc1 | -
CSc1ncc(C(=O)Nc2ccc(C(C)=O)cc2)c(C)n1 | -87
COc1cc2nc(Nc3ccc(F)cc3)nc(N)c2cc1OC | -131
CCN(CC)C(=O)CSc1ncnc2sc(-c3ccccc3)cc12 | -168.5
CCOC(=O)c1ccc(NC(=O)Nc2ccccn2)cc1 | -90
COc1cccc(C(=O)Nc2cc3c(cc2Cl)OCCCO3)c1 | -130
COc1ccc(-c2cc(=O)c3cc(C)ccc3[nH]2)cc1 | -63
CCOC(=O)c1ccc(NC(=O)CC2SCCNC2=O)cc1 (stereo not drawn) | -81.4
CC(C)(C)OC(=O)N/N=C/c1ccc(Br)cc1 | -132
COc1cccc(C(=O)Nc2cccc(C(C)=O)c2)c1 | -114
Cc1c(CCC(=O)N2CCC(C(=O)O)(c3ccccc3)CC2)c(=O)oc2cc3oc4c(c3cc12)CCCC4 | -
Clc1ccccc1Nc1nc(-c2cccnc2)cs1 | -185
O=C(NC(CSCc1ccccc1)C(=O)N/N=C/c1ccc(O)cc1O)c1ccc([N+](=O)[O-])cc1 (stereo not drawn) | -
SMILES | aSyn UTR act
Cc1cccc(NC(=O)c2onc3c2CCCC3)c1C | -162
Cc1ccc(OCCn2c(=O)sc3ccccc32)cc1 | -115
Cc1ccc(C(=O)CSc2nnc3ccccn23)c(C)c1 | -74
Cc1cc(=O)n(C(NC(=O)c2ccccc2)C(=O)c2ccccc2)cn1 (stereo not drawn) | -84
O=C(Cc1ccccc1F)Nc1ccc2c(c1)CCC2 | -169
O=C(Nc1nc(NC(=O)c2ccco2)n(-c2ccccc2)n1)c1ccccc1 | -
CCC(=O)Nc1cccc(NC(=O)c2ccc(Br)cc2)c1 | -117
O=C(c1cc2ccccc2oc1=O)N1CCOCC1 | -123.9
CCC(=O)N1CCN(c2ccc(NC(=O)c3ccc([N+](=O)[O-])o3)cc2)CC1 | -
CC#CC(=O)N1CCCC(Cc2cccc(OC)c2)(C(=O)OCC)C1 (stereo not drawn) | -106
COc1ccc(CNC(=S)N/N=C(/C)c2ccccc2)cc1 | -107
O=C(c1ccccc1Oc1nnnn1-c1ccccc1)N1CCOCC1 | -77.3
CC(=O)Nc1ccc(NC(=O)c2ccco2)cc1 | -71
Cc1ccc(OC(=O)COc2ccccc2C)c(-n2nc3ccccc3n2)c1 | -233
CC(=O)N1CCC(=NNc2nc3ccccc3s2)CC1 | -215
O=C(Nc1ncccc1O)c1ccc(Oc2ccccc2)cc1 | -198
C=CCNc1ncnc2c1[nH]c1ccc(Cl)cc12 | -197
O=C(CCn1nnc2ccccc21)N1CCN(c2ccccc2)CC1 | -119
NC(=O)c1c(NC(=O)c2ccc(F)cc2Cl)sc2c1CCC2 | -96
O=C(CSc1nnc2ccccn12)Nc1ccc2c(c1)OCCO2 | -122

Bioassay records as filed in PubChem BioAssay.
